High-throughput results from PubChem BioAssay.
A selection: hits, their analogues and other compounds. The true share with any hit is near 3%.
SENP7 inh: blocks the human protease SENP7 | Q9BQF6 | recombinant SENP7, Z-RLRGG-aminoluciferin luminescence, 40 min | 330,000 tested, 1.5% active | inhibition, % at 5 µM | AID 434973;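 active = inhibition above about 50% at the single test dose, limit read from the data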
Target sequence (Q9BQF6 706-1050 limits assumed): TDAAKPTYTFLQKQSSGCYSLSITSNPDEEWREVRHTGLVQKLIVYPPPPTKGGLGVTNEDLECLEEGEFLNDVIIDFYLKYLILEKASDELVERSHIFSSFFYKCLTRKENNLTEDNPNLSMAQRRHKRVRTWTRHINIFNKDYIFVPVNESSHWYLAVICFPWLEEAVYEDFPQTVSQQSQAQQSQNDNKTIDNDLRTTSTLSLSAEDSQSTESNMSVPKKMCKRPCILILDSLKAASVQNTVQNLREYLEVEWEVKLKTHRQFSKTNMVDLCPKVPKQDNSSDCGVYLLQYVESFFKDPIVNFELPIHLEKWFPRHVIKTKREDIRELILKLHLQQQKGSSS
TRAIL sens C8: caspase-8 TRAIL sensitization; NB7+C8 cells + TRAIL, ATPlite viability luminescence; inhibition (viability loss, TRAIL sensitization), % at 10 µM; 360,000 tested, 1% active; AID 624354;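 active = compounds causing at least 50% loss of cell viability in the single-dose screen, relative to plate controls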
SENP8 block-1: blocks human SENP8 cleavage of Nedd8 substrate. 360,000 tested, 0.64% active. Q96LD8. AID 602440. recombinant SENP8, Nedd8 substrate fluorescence. inhibition, % at 20 µM; in the data active = inhibition mostly above about 40%, no sharp cut-off; inactive = mostly below about 27%
Target sequence (Q96LD8 whole entry, looked up): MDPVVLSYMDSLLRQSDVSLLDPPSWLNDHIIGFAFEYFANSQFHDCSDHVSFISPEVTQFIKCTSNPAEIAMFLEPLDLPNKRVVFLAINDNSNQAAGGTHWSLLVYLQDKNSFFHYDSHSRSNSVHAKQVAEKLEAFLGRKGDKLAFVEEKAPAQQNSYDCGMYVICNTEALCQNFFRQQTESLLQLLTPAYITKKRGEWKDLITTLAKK
SENP8 block-2: SENP8 protease inhibition; Q96LD8; purified SENP8, Z-RLRGG-aminoluciferin cleavage, luminescence; inhibition, % at 10 µM; 330,000 tested, 1.2% active; AID 2540; in the data active = inhibition above about 50%
SENP6 block: inhibitors of human SENP6 protease | Q9GZR1 | Recombinant SENP6 catalytic domain, aminoluciferin luminescence | inhibition, % at 10 µM | 330,000 tested, 1.8% active | AID 2599;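 active = inhibition above about 50% at the single tested dose, limit read from the data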
PPC-1+TRAIL kill: PPC-1 cancer cell killing with TRAIL present; PPC-1 cells + TRAIL, ATPLite viability luminescence; 220,000 tested, 0.41% active; AID 1443; cell killing (% activity), % at 4 µM or 5 µM;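 active = cell killing above 50% in the first pass at 4 µM, then a duplicate retest at 5 µM averaging 50% or more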
PPC1 cytotox: kills PPC-1 cells. PPC-1 viability, ATPlite luminescence, overnight. 1,200 tested, 50% active. cytotoxicity, % at 5 µM. shares compounds with PPC-1+TRAIL kill;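 active = reconfirmed compounds whose average cytotoxicity reaches 50% or more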
Of the large screens only hits and unclear results are named; the others gave an inactive call (follow-up assays come after a bar, where shown).

C(=N\Nc1nc2ccccc2[nH]1)/c1ccccn1	TRAIL sens C8 91.5, PPC-1+TRAIL kill 79.0 (no result: SENP7 inh, SENP8 block-2, SENP6 block) | PPC1 cytotox 80.4
CCOc1cc(/C=N/Nc2cc(C)nc(-n3nc(C)cc3C)n2)ccc1O	PPC-1+TRAIL kill 57.5 | PPC1 cytotox 54.2
NNC(=O)c1cc2c(s1)CCCCCC2	none | PPC1 cytotox inactive
CCN(CC)c1ccc2c(O)cc(=O)oc2c1	none
Cc1ccc(-c2cc(C(=O)NCc3cccs3)no2)cc1	none | PPC1 cytotox inactive
COc1cc(/C=C/c2cc(C(=O)O)c3ccccc3n2)ccc1OC(F)F	TRAIL sens C8 82.6, PPC-1+TRAIL kill 79.7 | PPC1 cytotox 79.0
Cc1cccc(NS(=O)(=O)c2ccc(C)c(C(=O)OCC(=O)Nc3cc(C)on3)c2)c1	none | PPC1 cytotox inactive
COc1ccc(N=C2S/C(=C\c3cccs3)C(=O)N2CC(C)C)cc1	none
Oc1ccc(C=Nc2ccc(N3CCOCC3)cc2)c(O)c1	none
Cc1[nH]n(-c2ccccc2)c(=O)c1/C=N/Nc1nncc(-c2ccccc2)n1	TRAIL sens C8 58, PPC-1+TRAIL kill 63 | PPC1 cytotox 58
CCOC(=O)Nc1ccc2c(CNC(C)c3ccccc3OC)cc(=O)oc2c1 (centres undefined)	none (no result: PPC-1+TRAIL kill)
CCC(C(=O)O/N=C(\N)c1ccc(Cl)cc1)c1ccccc1 (centres undefined)	none
Cc1cc(OC(=O)c2ccc(S(=O)(=O)N3CCOCC3)cc2)c([N+](=O)[O-])c(=O)[nH]1	none (no result: SENP7 inh, SENP8 block-2, SENP6 block) | PPC1 cytotox inactive
Nc1nc(CCl)nc(N(c2ccccc2)c2ccccc2)n1	TRAIL sens C8 93, PPC-1+TRAIL kill 90 | PPC1 cytotox 90
CS(=O)(=O)c1ccc2nc(NC(=O)c3ccco3)sc2c1	TRAIL sens C8 56.9 | PPC1 cytotox inactive
CN(C)c1ccc(/C=C/c2nc3ccccc3s2)cc1	SENP7 inh 99, TRAIL sens C8 92, SENP8 block-2 97, SENP6 block 99, PPC-1+TRAIL kill 81 | PPC1 cytotox 81
CC(=O)Oc1ccc(C(=O)Nc2ccc3c(c2)OCCO3)cc1	none (no result: PPC-1+TRAIL kill)
COc1ccc(NC(=O)/C(C#N)=C\c2ccc(N3CCOCC3)o2)cc1	TRAIL sens C8 65.2, SENP8 block-1 45.0, PPC-1+TRAIL kill 55.3 | PPC1 cytotox 57.5
COc1ccc(/C=C\c2nc(=O)c3ccccc3o2)cc1	SENP7 inh 62.8, TRAIL sens C8 60.6, SENP8 block-2 66.2, SENP6 block 72.2, PPC-1+TRAIL kill 60.0 | PPC1 cytotox 56.6
O=C1N=C(N2CCOCC2)S/C1=C1\C(=O)N(Cc2ccccc2)c2ccccc21	none
Cc1cc(C(=O)COC(=O)c2ccc[nH]c2=O)c(C)n1-c1ccc(F)cc1	TRAIL sens C8 52
COc1nsnc1NS(=O)(=O)c1ccc(NC(=S)NC(=O)c2ccncc2)cc1	none
COc1ccccc1C(=O)Nc1nnc(-c2ccco2)s1	none
COc1ccc(-c2nc3ccccc3s2)cc1	TRAIL sens C8 84, PPC-1+TRAIL kill 60 (no result: SENP7 inh, SENP8 block-2, SENP6 block) | PPC1 cytotox 61
Cc1ccccc1Cn1ccc(NC(=O)CCSc2nc(-c3ccco3)cc(C(F)(F)F)n2)n1	none | PPC1 cytotox inactive
Cc1cc(C)c(C#N)c(SCc2nc3ccccc3c(=O)[nH]2)n1	TRAIL sens C8 77.3, PPC-1+TRAIL kill 80.5 | PPC1 cytotox 78.8
COc1ccc2c(C)nc(Nc3nc(C)c(C)c(=O)[nH]3)nc2c1	none | PPC1 cytotox inactive
COc1ccc(N2CCN(Cc3nc4cc(Cl)ccc4c(=O)[nH]3)CC2)cc1	none | PPC1 cytotox inactive
Cc1ccc(NC(=O)c2c(C)noc2C)cc1	none | PPC1 cytotox inactive
Cc1cccc(-n2cccc2)c1C#N	none | PPC1 cytotox inactive
COc1ccccc1-c1cc2ccccc2[nH]1	none
Cc1[nH]n(-c2ccccc2)c(=O)c1C(c1cccc([N+](=O)[O-])c1O)c1c(C)[nH]n(-c2ccccc2)c1=O	none
Cc1ccc(S(=O)(=O)Nc2cccc3ncccc23)s1	none | PPC1 cytotox inactive
O=C1CC(Sc2ncccc2C(=O)O)C(=O)N1 (centres undefined)	none
O=C(Cc1ccccc1)Nc1nc2ccccc2s1	none
COc1ccc(-c2nc(Cn3c(SCc4ccc(C)cc4)nc4ccncc43)c(C)o2)cc1OC	none | PPC1 cytotox inactive
COC(=O)c1ccccc1NC(=O)CCCOc1cc(=O)n(C)c2ccccc12	none (no result: SENP7 inh, SENP8 block-2, SENP6 block, PPC-1+TRAIL kill)
O=C(NCCO)c1ccc2c3n(nc2c1)-c1ccc(Cl)cc1CO3	none
COc1ccc(/C=C/C(=O)NC(=S)NNC(=O)Cc2cccs2)cc1	none | PPC1 cytotox inactive
Cc1ccnc(NC(=O)COc2ccccc2[N+](=O)[O-])c1	TRAIL sens C8 52.1 (no result: SENP7 inh, SENP8 block-2, SENP6 block) | PPC1 cytotox 52.5
O=C1C(Nc2ccc(O)cc2)=C/C(=N/S(=O)(=O)c2cccs2)c2ccccc21	TRAIL sens C8 96, SENP8 block-1 83, PPC-1+TRAIL kill 73 (no result: SENP7 inh, SENP8 block-2, SENP6 block) | PPC1 cytotox 74
Cc1ccc(C(=O)O/N=C/c2c(N3CCOCC3)n(C)c3ccccc23)cc1	none | PPC1 cytotox inactive
COc1cc(/C=N/NC(=O)c2ccccc2)ccc1O	none
Nc1ccn([C@@H]2O[C@H](C(=O)N[C@H](CO)Cc3ccccc3)[C@@H](O)[C@H]2O)c(=O)n1	none (no result: SENP7 inh, SENP8 block-2, SENP6 block, PPC-1+TRAIL kill)
CCOc1ccc(C/C(N)=N/n2cnnc2)cc1	none | PPC1 cytotox inactive
COc1ccc(/C=N/Nc2nc3ccccc3[nH]2)cc1OC	none
Cc1ccc(NC(=O)CN2CCCCCC2)cc1[N+](=O)[O-]	none
NS(=O)(=O)c1cccc(NC(=O)c2cc3ccccc3o2)c1	TRAIL sens C8 63.4 | PPC1 cytotox inactive
O=C(CCNc1ccc(F)cc1)c1ccco1	none | PPC1 cytotox inactive
O=C(Nc1ccccn1)c1cc(-c2cccc(Cl)c2)nc2ccccc12	none
CCOC(=O)Cc1cc(=O)[nH]c(/N=C(\N)Nc2ccc(C)c(C)c2)n1	none
O=C(Cc1ccccc1)Nc1ncnc2c1C(c1ccccc1)c1c(ccc3ccccc13)O2 (centres undefined)	none (no result: PPC-1+TRAIL kill)
CC(=O)[C@@H]1[C@@H]2C(=O)N(Cc3ccccc3)C(=O)[C@@H]2C2c3ccccc3C=CN21 (some centres undefined)	none
N#CCc1nc(CSc2nc3ccccc3s2)cs1	none | PPC1 cytotox inactive
Oc1ccc(N=Nc2ccc3c(c2)OCCO3)c(O)c1	SENP7 inh 91, TRAIL sens C8 72, SENP8 block-1 45, SENP8 block-2 95, SENP6 block 95, PPC-1+TRAIL kill 65 | PPC1 cytotox 66
Cc1nc2ccc(NC(=O)Cc3ccsc3)cc2s1	none | PPC1 cytotox inactive
COc1ccc(N=C2NN=C(c3ccc4c(c3)OCCO4)CS2)cc1	none
O=C(CC1(O)C(=O)Nc2ccc(Br)cc21)c1ccccc1 (centres undefined)	none (no result: SENP7 inh, SENP8 block-2, SENP6 block, PPC-1+TRAIL kill)
CC(C)c1ccc(NC(=O)c2csnn2)cc1	none | PPC1 cytotox inactive
CC(C)c1ccc(/C=C/C2=NNC(=O)CC2)cc1	none
COc1cccc2cc(-c3nc(-c4cccs4)cs3)c(=O)oc12	none
O=C(O)c1ccc(NC(=S)NC(=O)c2ccc3ccccc3c2)cc1	none (no result: PPC-1+TRAIL kill)
